This is a sample that favours compounds with a hit; in the whole collection about 18% have one here.
TDP1 block – TDP1 (human) enzyme inhibition; 350,000 tested, 0.28% active; Potency, µM (series often up to 130 µM), without a hit: top-dose activity change, negative = inhibition, usual class: inhibitors; Q9NUW8; recombinant TDP1, AlphaScreen DNA substrate cleavage; further: nearly all actives have a fitted effect of over 40% in size
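Recombinant human Tdp1 (E. coli-expressed, 1 nM final) preincubated with compounds 15 min at room temperature, then 5'-biotin/3'-phosphotyrosine-FITC DNA substrate (15 nM final) added for 5 min. AlphaScreen beads (10 ug/ml final) added 10 min; cleavage lowers signal.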
PLK1 PBD inh – inhibitors of human PLK1 polo-box domain binding; 360,000 tested, 2.8% active; Potency, µM, for inactives: max response, negative = inhibition, actives largely listed as inhibitors; Plk1 PBD binding of FITC phosphopeptide, fluorescence polarization; further: series mostly up to about 57 µM; nearly all actives have a fitted effect of over 65% in size
TDP1 cell noCPT – qHTS for Inhibitors of human tyrosyl-DNA phosphodiesterase 1 (TDP1): qHTS in cells in absence of CPT; DT40 Tdp1-/- hTDP1 cells, no CPT, ATP luminescence, 48 h; AID 686978, 2013; Potency, µM (series often up to 46.2 µM), inactives show at the highest dose activity change, negative = growth inhibition, hits mostly inhibitors; 420,000 tested, 15% active; further: nearly all actives have a fitted effect of over 55% in size
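Cells were dispensed at 400 per well, compounds added by pin tool, plates incubated ≥48 hr at 37 °C, then CellTiter-Glo added for 30 min at room temperature before luminescence reading. Line: DT40 Tdp1-/- complemented with hTDP1; camptothecin omitted.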
GCN5L2 inh – inhibitors of human GCN5L2 histone acetyltransferase | Q92830 | GCN5L2 HAT assay, ThioGlo1 CoA-SH fluorescence | Potency, µM (top dose mostly 58.9 µM), inactives show at the top dose activity change, negative = inhibition, most hits filed as inhibitors | 390,000 tested, 0.21% active | AID 504327
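Enzyme at 20nM final was mixed with library compounds for 15 min at room temperature. Peptide H3(1-25) at 75uM, acetyl-CoA at 70uM and ThioGlo1 at 50uM were then added. Plates were read immediately and after 20 min (Ex340nm/Em540nm).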
VDR inhibitor – vitamin D3 receptor (human) inhibition; P11473; VDR-SRC2-3 peptide fluorescence polarization, 2 h; Potency, µM, for inactives: max response, negative = inhibition, hits mostly inhibitors; 400,000 tested, 0.93% active
Target sequence (P11473 whole entry, looked up): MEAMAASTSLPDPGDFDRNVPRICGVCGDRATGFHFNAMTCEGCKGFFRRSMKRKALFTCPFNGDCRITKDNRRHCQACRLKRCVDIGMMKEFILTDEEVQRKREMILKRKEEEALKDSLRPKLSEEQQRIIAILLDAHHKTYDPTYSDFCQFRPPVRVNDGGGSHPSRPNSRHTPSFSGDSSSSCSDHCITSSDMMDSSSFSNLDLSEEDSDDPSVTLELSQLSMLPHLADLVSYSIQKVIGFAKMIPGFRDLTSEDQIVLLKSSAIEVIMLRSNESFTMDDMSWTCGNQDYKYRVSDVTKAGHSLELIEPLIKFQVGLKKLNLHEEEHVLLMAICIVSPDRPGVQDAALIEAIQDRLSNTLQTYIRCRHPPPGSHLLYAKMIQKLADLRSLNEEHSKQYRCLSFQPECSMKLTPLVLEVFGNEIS
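VDR–SRC2-3 interaction, FP format. Cmpds 23 nl via pintool, brief spin, 2 h ambient incubation.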
DT40 TDP1 CPT – DT40-hTDP1 cell growth loss with CPT. AID 686979. chicken DT40 Tdp1-/-;hTDP1 cells + 20 nM CPT, ATP luminescence, 48 h. Potency, µM (highest dose often 46.2 µM), without a hit: top-dose activity change, negative = growth inhibition, most hits filed as inhibitors. 420,000 tested, 12% active; further: nearly all actives have a fitted effect of over 55% in size
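Cell growth measured by CellTiter-Glo luminescence after a minimum 48 h, 37 C compound exposure with 20 nM CPT in Tdp1-knockout DT40 cells stably expressing hTDP1, seeded 400/well; qHTS titration format.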
Numbers without * were called inactive; ! = a repeat was not active; [ ] = dose if it differs, or a comment. The call rests on the fitted dose curve; in most records, active means well fitted curve in the direction sought with a large enough effect; inconclusive means small, poorly fitted or top-dose-only effect, or another doubt; inactive means no such curve, though single readings can be large; an effect the other way counts as inactive or inconclusive. On the % scale 0 is the no-effect control and ±100 the full control effect; potency means the concentration at half of the fitted maximal effect.

O=C(CSc1nnc2ccc3ccccc3n12)c1ccc(F)cc1 was read as TDP1 cell noCPT 16µM*, GCN5L2 inh -3%, VDR inhibitor 10% and DT40 TDP1 CPT inconclusive.
COc1ccc(NC(=O)c2cnc[nH]2)cc1 was read as TDP1 block 5%, TDP1 cell noCPT inconclusive, GCN5L2 inh -11%, VDR inhibitor 4% and DT40 TDP1 CPT -28%.
For CC(C)N(Cc1ccccc1)C(=O)CN1C(=O)COc2ccc(S(=O)(=O)NC3CCCC3)cc21 the results were TDP1 block 1%, PLK1 PBD inh -12%, TDP1 cell noCPT 23µM*!, GCN5L2 inh -4%, VDR inhibitor -12% and DT40 TDP1 CPT 26µM*.
Cc1ccc(C(=O)OC(C)C(=O)c2cc(C)c(C)cc2C)o1 (stereo not drawn) was read as TDP1 block 56µM*, PLK1 PBD inh -3%, TDP1 cell noCPT -10%, GCN5L2 inh -22%, VDR inhibitor 14% and DT40 TDP1 CPT inconclusive.
Screening Oc1cc2ccccc2cc1-c1n[nH]c(=S)o1 returned TDP1 block 2%, PLK1 PBD inh 12µM*, TDP1 cell noCPT -12%, GCN5L2 inh -5%, VDR inhibitor inconclusive and DT40 TDP1 CPT -22%.
For O=C(c1ccco1)N1CCN(c2ccc(N3CCCCC3)nn2)CC1 the results were TDP1 block -1%, PLK1 PBD inh -6%, TDP1 cell noCPT -2%, GCN5L2 inh -6%, VDR inhibitor -14% and DT40 TDP1 CPT 10%.
O=C(CCl)N=c1sccn1Cc1cccc2ccccc12 was read as TDP1 block 7%, PLK1 PBD inh -14%, TDP1 cell noCPT 2.6µM*, GCN5L2 inh -14%, VDR inhibitor -12% and DT40 TDP1 CPT 4.6µM*.
Fc1cccc(Cc2c(-c3cccc(Cl)c3)nc3ccc(Cl)cn23)c1 was read as PLK1 PBD inh -17%, TDP1 cell noCPT inconclusive and DT40 TDP1 CPT inconclusive.
Screening NC=O returned TDP1 block 8%.
Screening COc1ccc(C(=O)C(=O)N2CCC(c3ccccc3)CC2)cn1 returned PLK1 PBD inh -13%, TDP1 cell noCPT inconclusive and DT40 TDP1 CPT inconclusive.
`COc1ccc2[nH]c3c(NCCCOC(C)C)ncnc3c2c1` gave PLK1 PBD inh -6%, TDP1 cell noCPT inconclusive, GCN5L2 inh -10%, VDR inhibitor -7% and DT40 TDP1 CPT inconclusive.
Screening CCOC(=O)/C(C(=O)Nc1ccc(Cl)cc1Cl)=C1/NC(C)(C)Cc2ccccc21 returned TDP1 block -4% and GCN5L2 inh 23%.
Screening Cc1ccccc1Nc1c(-c2ccc(Cl)s2)nc2cccc(C)n12 returned TDP1 block 0%[12.3 µM], TDP1 cell noCPT inconclusive, GCN5L2 inh -4%, VDR inhibitor -13% and DT40 TDP1 CPT 8.2µM*.
COc1ccc(-c2c(C#N)c(N)nc3c2CCCC3)cc1OC was read as PLK1 PBD inh -5%, TDP1 cell noCPT -27%, VDR inhibitor -4% and DT40 TDP1 CPT -19%.
Cn1c(C(C#N)C(=O)c2sc3ccccc3c2Cl)nc2ccccc21 (stereo not drawn) was read as TDP1 block 11%, PLK1 PBD inh -2%, TDP1 cell noCPT 16µM*, GCN5L2 inh -9%, VDR inhibitor 5% and DT40 TDP1 CPT inconclusive.
`COCC(C)n1c(C)cc(C(=O)COC(=O)CN=C2NS(=O)(=O)c3ccccc32)c1C` (stereo not drawn) gave TDP1 block -9%, PLK1 PBD inh -4%, TDP1 cell noCPT 3%, GCN5L2 inh 2%, VDR inhibitor -13% and DT40 TDP1 CPT -6%.
For CC1(C(=O)NS(=O)(=O)c2ccc(Cl)cc2)CCN1C(=O)C1(c2ccc(Cl)cc2)CCC1 (stereo not drawn) the results were PLK1 PBD inh inconclusive, TDP1 cell noCPT inconclusive and DT40 TDP1 CPT 21µM*.
Screening N=C(N)SCCN=C(N)N returned TDP1 block 13%, GCN5L2 inh -18% and VDR inhibitor 1%.
`O=C(CSc1ncnc2[nH]ncc12)Nc1nc(-c2ccc(F)c(F)c2)cs1` gave PLK1 PBD inh -7%, TDP1 cell noCPT 21µM*, GCN5L2 inh -4%, VDR inhibitor 2% and DT40 TDP1 CPT 13µM*.
`COC(=O)c1ccc(CSc2nc3ccccc3c(=O)n2-c2ccc(OC)c(OC)c2)o1` gave TDP1 block -2%, PLK1 PBD inh -8%, TDP1 cell noCPT inconclusive, GCN5L2 inh -9%, VDR inhibitor -11% and DT40 TDP1 CPT 16µM*.
CCOC(=O)C1(Cc2ccccc2)CCN(Cc2nccn2CC)CC1 was read as PLK1 PBD inh -10%, TDP1 cell noCPT inconclusive, GCN5L2 inh -4%, VDR inhibitor 8% and DT40 TDP1 CPT inconclusive.
CCOC(=O)Cn1nc(NC(=O)COc2ccc(F)cc2)cc1C was read as TDP1 block 2%, PLK1 PBD inh 4%, TDP1 cell noCPT -10%, GCN5L2 inh -3%, VDR inhibitor 0% and DT40 TDP1 CPT -10%.
COc1cccc(CNc2nc3cc(-c4ccc(OC)c(OC)c4)sc3c(=O)n2C)c1 was read as PLK1 PBD inh -6%, TDP1 cell noCPT -16% and DT40 TDP1 CPT -7%.
`CC1(C)OC2C[C@](O)(C(N)=O)C[C@H](O)[C@H]2O1` (stereo partly drawn) gave TDP1 block 8%, TDP1 cell noCPT -1%, GCN5L2 inh -2%, VDR inhibitor -1% and DT40 TDP1 CPT 0%.
Screening Cc1cc(C)nc(NC(=NCCc2c[nH]c3ccccc23)NC(=O)c2ccco2)n1 returned TDP1 block 9%, PLK1 PBD inh 3%, TDP1 cell noCPT 10µM*, GCN5L2 inh -3%, VDR inhibitor 14% and DT40 TDP1 CPT 21µM*.
Screening CC(C)=CCN1CCN(CCC2=C(C)CCCC2(C)C)CC1CCO (stereo not drawn) returned PLK1 PBD inh -13%, TDP1 cell noCPT inconclusive, GCN5L2 inh 0%, VDR inhibitor -8% and DT40 TDP1 CPT inconclusive.
Screening O=C(NCc1ccccc1)C(c1ccccc1F)n1c(=O)c(-c2ccccc2)nc2ccccc21 (stereo not drawn) returned PLK1 PBD inh -24%, TDP1 cell noCPT inconclusive and DT40 TDP1 CPT 16µM*.

Screening results (PubChem BioAssay)
